Reference: PubChem BioAssay
Unmarked numbers belong to inactive results. Activity calls are given as the source filed them.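 Rule for the calls: active = normalized viability below 100% at a tested concentration; inactive = the rest.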

Assay: ovarian cancer cell viability with rucaparib, profiling panel, oncology-focused library, rucaparib conditional (AID 1508598)
Settings: patient-derived ovarian cancer cells, CellTiter-Glo viability, 144 h, stronger effect = lower value
[1] = at 5 µM, OCI-P5x cells, with rucaparib 20 µM, 100% = cells with rucaparib alone
[2] = at 5 µM, OCI-P5x cells, without rucaparib
[3] = at 0.000305 µM, OCI-C5x cells, with rucaparib 10 µM, 100% = cells with rucaparib alone
[4] = at 0.000305 µM, OCI-C5x cells, without rucaparib
[5] = at 0.000305 µM, OCI-P5x cells, with rucaparib 20 µM, 100% = cells with rucaparib alone
[6] = at 0.000305 µM, OCI-P5x cells, without rucaparib
[7] = at 0.00122 µM, OCI-C5x cells, with rucaparib 10 µM, 100% = cells with rucaparib alone
[8] = at 0.00122 µM, OCI-C5x cells, without rucaparib
[9] = at 0.00122 µM, OCI-P5x cells, with rucaparib 20 µM, 100% = cells with rucaparib alone
[10] = at 0.00122 µM, OCI-P5x cells, without rucaparib
[11] = at 0.00488 µM, OCI-C5x cells, with rucaparib 10 µM, 100% = cells with rucaparib alone
[12] = at 0.00488 µM, OCI-C5x cells, without rucaparib
[13] = at 0.00488 µM, OCI-P5x cells, with rucaparib 20 µM, 100% = cells with rucaparib alone
[14] = at 0.00488 µM, OCI-P5x cells, without rucaparib
[15] = at 0.0195 µM, OCI-C5x cells, with rucaparib 10 µM, 100% = cells with rucaparib alone
[16] = at 0.0195 µM, OCI-C5x cells, without rucaparib
[17] = at 0.0195 µM, OCI-P5x cells, with rucaparib 20 µM, 100% = cells with rucaparib alone
[18] = at 0.0195 µM, OCI-P5x cells, without rucaparib
[19] = at 0.0781 µM, OCI-C5x cells, with rucaparib 10 µM, 100% = cells with rucaparib alone
[20] = at 0.0781 µM, OCI-C5x cells, without rucaparib
[21] = at 0.0781 µM, OCI-P5x cells, with rucaparib 20 µM, 100% = cells with rucaparib alone
[22] = at 0.0781 µM, OCI-P5x cells, without rucaparib
[23] = at 0.313 µM, OCI-C5x cells, with rucaparib 10 µM, 100% = cells with rucaparib alone
[24] = at 0.313 µM, OCI-C5x cells, without rucaparib
[25] = at 0.313 µM, OCI-P5x cells, with rucaparib 20 µM, 100% = cells with rucaparib alone
[26] = at 0.313 µM, OCI-P5x cells, without rucaparib
[27] = at 1.25 µM, OCI-C5x cells, with rucaparib 10 µM, 100% = cells with rucaparib alone
[28] = at 1.25 µM, OCI-C5x cells, without rucaparib
[29] = at 1.25 µM, OCI-P5x cells, with rucaparib 20 µM, 100% = cells with rucaparib alone
[30] = at 1.25 µM, OCI-P5x cells, without rucaparib
[31] = at 5 µM, OCI-C5x cells, with rucaparib 10 µM, 100% = cells with rucaparib alone
[32] = at 5 µM, OCI-C5x cells, without rucaparib

SMILES: C[C@H](O[C@H]1OCCN(Cc2n[nH]c(=O)[nH]2)[C@H]1c1ccc(F)cc1)c1cc(C(F)(F)F)cc(C(F)(F)F)c1
- viability [1]: 36.6% (active)
- viability [2]: 97.5% (active)

SMILES: CC(=O)OCC(=O)[C@]1(O)[C@H](C)C[C@H]2[C@@H]3CCC4=CC(=O)C=C[C@]4(C)[C@]3(F)[C@H](O)C[C@@]21C
- viability [3]: 119%
- viability [4]: 119%
- viability [5]: 107%
- viability [6]: 108%
- viability [7]: 121%
- viability [8]: 125%
- viability [9]: 105%
- viability [10]: 106%
- viability [11]: 131%
- viability [12]: 122%
- viability [13]: 110%
- viability [14]: 105%
- viability [15]: 124%
- viability [16]: 123%
- viability [17]: 109%
- viability [18]: 99.6% (active)
- viability [19]: 118%
- viability [20]: 112%
- viability [21]: 104%
- viability [22]: 98.1% (active)
- viability [23]: 113%
- viability [24]: 113%
- viability [25]: 100%
- viability [26]: 94.5% (active)
- viability [27]: 122%
- viability [28]: 123%
- viability [29]: 97.6% (active)
- viability [30]: 94.3% (active)
- viability [31]: 115%
- viability [32]: 110%
- viability [1]: 88.4% (active)
- viability [2]: 84.6% (active)

SMILES: CC1(C)C=C(CN2C/C(=C/c3ccc(F)cc3)C(=O)/C(=C/c3ccc(F)cc3)C2)C(C)(C)N1O
- viability [3]: 136%
- viability [4]: 110%
- viability [5]: 90.6% (active)
- viability [6]: 90.1% (active)
- viability [7]: 117%
- viability [8]: 106%
- viability [9]: 80% (active)
- viability [10]: 81.9% (active)
- viability [11]: 131%
- viability [12]: 112%
- viability [13]: 74.5% (active)
- viability [14]: 83.8% (active)
- viability [15]: 127%
- viability [16]: 112%
- viability [17]: 71% (active)
- viability [18]: 81.9% (active)
- viability [19]: 124%
- viability [20]: 117%
- viability [21]: 102%
- viability [22]: 106%
- viability [23]: 125%
- viability [24]: 109%
- viability [25]: 96.7% (active)
- viability [26]: 103%
- viability [27]: 127%
- viability [28]: 118%
- viability [29]: 102%
- viability [30]: 105%
- viability [31]: 124%
- viability [32]: 115%
- viability [1]: 55.9% (active)
- viability [2]: 97.4% (active)

SMILES: Nc1nc(F)nc2c1ncn2[C@H]1O[C@H](CO)[C@@H](O)[C@@H]1O
- viability [3]: 101%
- viability [4]: 120%
- viability [5]: 104%
- viability [6]: 108%
- viability [7]: 106%
- viability [8]: 117%
- viability [9]: 103%
- viability [10]: 107%
- viability [11]: 112%
- viability [12]: 120%
- viability [13]: 102%
- viability [14]: 112%
- viability [15]: 109%
- viability [16]: 116%
- viability [17]: 97.4% (active)
- viability [18]: 113%
- viability [19]: 106%
- viability [20]: 111%
- viability [21]: 110%
- viability [22]: 113%
- viability [23]: 89.3% (active)
- viability [24]: 112%
- viability [25]: 99% (active)
- viability [26]: 112%
- viability [27]: 80.7% (active)
- viability [28]: 82.4% (active)
- viability [29]: 110%
- viability [30]: 107%
- viability [31]: 79.6% (active)
- viability [32]: 11.9% (active)
- viability [1]: 106%
- viability [2]: 38.5% (active)

SMILES: C[C@]12CCC(=O)C=C1CC[C@@H]1[C@H]2[C@H](O)C[C@@]2(C)[C@H]1CC[C@@]2(O)C(=O)CO
- viability [3]: 107%
- viability [4]: 119%
- viability [5]: 105%
- viability [6]: 115%
- viability [7]: 109%
- viability [8]: 116%
- viability [9]: 98.6% (active)
- viability [10]: 109%
- viability [11]: 114%
- viability [12]: 121%
- viability [13]: 102%
- viability [14]: 117%
- viability [15]: 110%
- viability [16]: 128%
- viability [17]: 109%
- viability [18]: 112%
- viability [19]: 112%
- viability [20]: 132%
- viability [21]: 103%
- viability [22]: 115%
- viability [23]: 103%
- viability [24]: 119%
- viability [25]: 104%
- viability [26]: 114%
- viability [27]: 111%
- viability [28]: 118%
- viability [29]: 103%
- viability [30]: 114%
- viability [31]: 125%
- viability [32]: 120%
- viability [1]: 103%
- viability [2]: 99.3% (active)

SMILES: O=C1[C@H](CC[C@H](O)c2ccc(F)cc2)[C@H](c2ccc(O)cc2)N1c1ccc(F)cc1
- viability [3]: 109%
- viability [4]: 121%
- viability [5]: 106%
- viability [6]: 117%
- viability [7]: 107%
- viability [8]: 117%
- viability [9]: 107%
- viability [10]: 114%
- viability [11]: 111%
- viability [12]: 114%
- viability [13]: 101%
- viability [14]: 112%
- viability [15]: 109%
- viability [16]: 118%
- viability [17]: 104%
- viability [18]: 106%
- viability [19]: 107%
- viability [20]: 108%
- viability [21]: 98% (active)
- viability [22]: 102%
- viability [23]: 111%
- viability [24]: 111%
- viability [25]: 94.9% (active)
- viability [26]: 104%
- viability [27]: 126%
- viability [28]: 111%
- viability [29]: 96.5% (active)
- viability [30]: 96.4% (active)
- viability [31]: 128%
- viability [32]: 103%
- viability [1]: 84.2% (active)
- viability [2]: 94.6% (active)

SMILES: O=c1[nH]c(=O)n([C@@H]2C[C@H](O)[C@@H](CO)O2)cc1F
- viability [3]: 115%
- viability [4]: 119%
- viability [5]: 67.7% (active)
- viability [6]: 24.9% (active)
- viability [7]: 111%
- viability [8]: 117%
- viability [9]: 65.1% (active)
- viability [10]: 15.4% (active)
- viability [11]: 106%
- viability [12]: 121%
- viability [13]: 105%
- viability [14]: 98.1% (active)
- viability [15]: 98.9% (active)
- viability [16]: 111%
- viability [17]: 104%
- viability [18]: 100% (active)
- viability [19]: 109%
- viability [20]: 120%
- viability [21]: 104%
- viability [22]: 109%
- viability [23]: 109%
- viability [24]: 114%
- viability [25]: 104%
- viability [26]: 98.4% (active)
- viability [27]: 117%
- viability [28]: 128%
- viability [29]: 89.4% (active)
- viability [30]: 85.9% (active)
- viability [31]: 185%
- viability [32]: 183%
- viability [1]: 72.1% (active)
- viability [2]: 49.4% (active)

SMILES: CO[C@H]1C[C@H]2CC[C@@H](C)[C@@](O)(O2)C(=O)C(=O)N2CCCC[C@H]2C(=O)O[C@H]([C@H](C)C[C@@H]2CC[C@H](OP(C)(C)=O)[C@H](OC)C2)CC(=O)[C@H](C)/C=C(\C)[C@@H](O)[C@@H](OC)C(=O)[C@H](C)C[C@H](C)/C=C/C=C/C=C/1C
- viability [3]: 115%
- viability [4]: 103%
- viability [5]: 79.2% (active)
- viability [6]: 65.5% (active)
- viability [7]: 102%
- viability [8]: 97.3% (active)
- viability [9]: 77.8% (active)
- viability [10]: 59.6% (active)
- viability [11]: 97.3% (active)
- viability [12]: 90.1% (active)
- viability [13]: 76.6% (active)
- viability [14]: 61.2% (active)
- viability [15]: 103%
- viability [16]: 93.1% (active)
- viability [17]: 76.4% (active)
- viability [18]: 63% (active)
- viability [19]: 103%
- viability [20]: 96.7% (active)
- viability [21]: 76.7% (active)
- viability [22]: 60.3% (active)
- viability [23]: 108%
- viability [24]: 95.8% (active)
- viability [25]: 75.8% (active)
- viability [26]: 60.4% (active)
- viability [27]: 104%
- viability [28]: 94.5% (active)
- viability [29]: 82.1% (active)
- viability [30]: 60.8% (active)
- viability [31]: 114%
- viability [32]: 102%
- viability [1]: 74.3% (active)
- viability [2]: 59.8% (active)

SMILES: COc1ccc(C2=N[C@@H](c3ccc(Cl)cc3)[C@H](c3ccc(Cl)cc3)N2C(=O)N2CCNC(=O)C2)c(OC(C)C)c1
- viability [3]: 118%
- viability [4]: 104%
- viability [5]: 90.9% (active)
- viability [6]: 90.5% (active)
- viability [7]: 117%
- viability [8]: 104%
- viability [9]: 94.2% (active)
- viability [10]: 89.4% (active)
- viability [11]: 122%
- viability [12]: 106%
- viability [13]: 97.7% (active)
- viability [14]: 95.5% (active)
- viability [15]: 106%
- viability [16]: 100%
- viability [17]: 96.2% (active)
- viability [18]: 95.8% (active)
- viability [19]: 113%
- viability [20]: 99.5% (active)
- viability [21]: 100%
- viability [22]: 96.7% (active)
- viability [23]: 97.4% (active)
- viability [24]: 101%
- viability [25]: 104%
- viability [26]: 99.4% (active)
- viability [27]: 93.7% (active)
- viability [28]: 100%
- viability [29]: 97.7% (active)
- viability [30]: 101%
- viability [31]: 84.5% (active)
- viability [32]: 95.4% (active)
